Bioassay records (PubChem)
This is one part of a sample in which hits are shown more often than they occur.
mHTT-CaM PPI inh = mutant huntingtin-calmodulin interaction inhibitors – biochemical, AlphaScreen, primary screen; AlphaScreen His-mHTT/GST-CaM binding, luminescence; P42858; inhibition, % at 15 µM; AID 1671202, 2021; hit rate 3.6% among 190,000;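 further: 0% = both proteins with DMSO and 100% = one protein alone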
Target sequence (P42858 whole entry, looked up, stated change not applied): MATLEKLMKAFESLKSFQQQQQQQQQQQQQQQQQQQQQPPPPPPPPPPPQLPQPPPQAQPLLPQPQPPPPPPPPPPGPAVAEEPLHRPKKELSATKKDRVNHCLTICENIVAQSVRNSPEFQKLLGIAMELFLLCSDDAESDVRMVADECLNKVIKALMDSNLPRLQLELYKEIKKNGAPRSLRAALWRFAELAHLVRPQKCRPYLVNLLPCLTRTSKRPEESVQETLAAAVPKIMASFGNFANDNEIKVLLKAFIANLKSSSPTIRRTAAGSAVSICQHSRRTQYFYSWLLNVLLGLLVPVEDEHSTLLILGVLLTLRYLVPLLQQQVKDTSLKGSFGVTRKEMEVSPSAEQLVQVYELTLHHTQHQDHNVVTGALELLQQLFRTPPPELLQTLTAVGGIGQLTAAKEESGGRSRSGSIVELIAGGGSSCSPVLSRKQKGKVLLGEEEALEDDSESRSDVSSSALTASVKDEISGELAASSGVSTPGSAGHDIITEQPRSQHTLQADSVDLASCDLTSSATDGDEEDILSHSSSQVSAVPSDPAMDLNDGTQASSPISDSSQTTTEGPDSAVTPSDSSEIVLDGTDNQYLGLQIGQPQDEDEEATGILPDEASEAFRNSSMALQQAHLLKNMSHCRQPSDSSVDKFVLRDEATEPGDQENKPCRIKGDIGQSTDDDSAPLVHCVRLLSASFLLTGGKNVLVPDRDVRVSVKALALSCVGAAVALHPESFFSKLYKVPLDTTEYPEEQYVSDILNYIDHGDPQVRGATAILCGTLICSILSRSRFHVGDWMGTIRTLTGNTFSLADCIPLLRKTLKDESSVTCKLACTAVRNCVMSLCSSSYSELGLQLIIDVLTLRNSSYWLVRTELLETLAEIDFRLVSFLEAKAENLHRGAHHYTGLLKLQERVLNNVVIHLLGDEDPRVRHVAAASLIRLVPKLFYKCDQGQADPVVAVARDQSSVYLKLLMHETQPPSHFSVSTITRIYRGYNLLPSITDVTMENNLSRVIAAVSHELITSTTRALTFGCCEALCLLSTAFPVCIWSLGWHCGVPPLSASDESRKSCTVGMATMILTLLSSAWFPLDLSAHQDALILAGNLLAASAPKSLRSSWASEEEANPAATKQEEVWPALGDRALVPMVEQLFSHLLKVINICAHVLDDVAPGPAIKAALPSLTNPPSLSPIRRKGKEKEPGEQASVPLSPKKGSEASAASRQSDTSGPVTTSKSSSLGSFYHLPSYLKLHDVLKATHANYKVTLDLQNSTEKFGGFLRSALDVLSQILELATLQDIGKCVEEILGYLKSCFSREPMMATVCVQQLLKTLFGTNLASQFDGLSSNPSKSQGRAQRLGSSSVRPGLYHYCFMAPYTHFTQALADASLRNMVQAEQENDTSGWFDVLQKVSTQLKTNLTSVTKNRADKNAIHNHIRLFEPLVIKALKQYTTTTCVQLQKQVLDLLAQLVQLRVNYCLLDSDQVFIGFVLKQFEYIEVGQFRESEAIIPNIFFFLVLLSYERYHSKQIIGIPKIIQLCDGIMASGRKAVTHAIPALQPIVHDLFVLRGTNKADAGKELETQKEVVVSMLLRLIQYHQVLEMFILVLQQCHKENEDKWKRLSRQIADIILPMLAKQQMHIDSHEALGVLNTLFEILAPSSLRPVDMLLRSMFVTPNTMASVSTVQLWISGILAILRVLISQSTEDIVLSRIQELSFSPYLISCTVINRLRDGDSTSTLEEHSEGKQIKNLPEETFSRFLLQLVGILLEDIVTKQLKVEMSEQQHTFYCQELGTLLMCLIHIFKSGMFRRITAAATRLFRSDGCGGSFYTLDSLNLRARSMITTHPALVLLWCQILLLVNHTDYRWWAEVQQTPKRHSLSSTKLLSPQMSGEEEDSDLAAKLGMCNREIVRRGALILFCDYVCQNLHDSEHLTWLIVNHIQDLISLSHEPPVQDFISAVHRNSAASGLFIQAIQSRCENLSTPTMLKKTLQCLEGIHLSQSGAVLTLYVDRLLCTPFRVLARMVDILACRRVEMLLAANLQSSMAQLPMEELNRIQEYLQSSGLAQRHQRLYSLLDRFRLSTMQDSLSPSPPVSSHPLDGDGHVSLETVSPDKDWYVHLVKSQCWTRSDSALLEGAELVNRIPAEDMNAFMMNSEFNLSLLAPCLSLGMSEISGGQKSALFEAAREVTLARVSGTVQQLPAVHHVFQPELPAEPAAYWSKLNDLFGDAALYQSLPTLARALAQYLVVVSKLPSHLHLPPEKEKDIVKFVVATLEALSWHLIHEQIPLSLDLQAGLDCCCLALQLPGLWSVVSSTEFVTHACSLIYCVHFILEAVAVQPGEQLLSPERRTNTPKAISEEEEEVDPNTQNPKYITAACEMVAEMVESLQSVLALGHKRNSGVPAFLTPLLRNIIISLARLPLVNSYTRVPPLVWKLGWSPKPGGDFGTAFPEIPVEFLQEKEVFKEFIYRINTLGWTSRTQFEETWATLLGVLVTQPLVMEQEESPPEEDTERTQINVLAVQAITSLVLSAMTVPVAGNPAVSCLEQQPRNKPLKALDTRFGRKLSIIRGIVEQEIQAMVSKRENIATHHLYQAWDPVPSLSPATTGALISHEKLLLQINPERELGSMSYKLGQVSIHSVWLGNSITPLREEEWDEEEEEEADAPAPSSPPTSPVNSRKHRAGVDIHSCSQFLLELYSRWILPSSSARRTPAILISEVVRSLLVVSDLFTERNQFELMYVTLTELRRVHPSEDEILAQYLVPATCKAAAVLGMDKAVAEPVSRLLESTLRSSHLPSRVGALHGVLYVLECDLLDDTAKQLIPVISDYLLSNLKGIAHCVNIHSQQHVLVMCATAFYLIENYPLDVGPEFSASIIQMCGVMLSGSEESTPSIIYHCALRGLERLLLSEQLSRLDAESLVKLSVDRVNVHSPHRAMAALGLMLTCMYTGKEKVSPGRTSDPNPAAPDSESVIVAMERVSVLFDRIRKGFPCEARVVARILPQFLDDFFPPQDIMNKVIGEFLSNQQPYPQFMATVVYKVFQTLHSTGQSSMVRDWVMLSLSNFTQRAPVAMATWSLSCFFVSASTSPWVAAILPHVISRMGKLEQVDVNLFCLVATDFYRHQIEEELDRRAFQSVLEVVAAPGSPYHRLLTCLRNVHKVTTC
Pf apPOL inh = Pf-apPOL inhibitors, biochemical, fluorescence. Plasmodium falciparum apicoplast DNA polymerase (apPOL). Recombinant Pf-apPOL, molecular beacon fluorescence, 1.5 h. inhibition, % at 10 µM. hit rate 0.25% among 210,000
Numbers without * were called inactive; i = inactive; / = not tested or not shown. No stated cut-off is given here; in the data, active means inhibition above about 50%; inactive means the rest.

SMILES | mHTT-CaM PPI inh | Pf apPOL inh
Cc1oc2cc3oc(=O)c4c(c3cc2c1C)CCC4 | -8 | 58*
CCc1ccc(C(=O)Nc2nnc3ccccn23)cc1 | 58* | -11
O=C(Nc1ccccc1)c1ccc2c3c(onc13)-c1ccccc1C2=O | 14 | 4
COc1ccccc1-c1nnc(NC(=O)C2CC(=O)N(c3ccc(F)cc3)C2)o1 (stereo not drawn) | 22 | 2
Cc1cccc2sc(NC(=O)c3ccc([N+](=O)[O-])cc3Cl)nc12 | 17 | -1
COc1ccc(OCc2cn(CC(=O)c3ccc(O)cc3)nn2)cc1 | 6 | 8
O=C(c1ccc2c(c1)OCO2)N1CCc2c(nc3cc(-c4ccccc4)[nH]n3c2=O)C1 | -1 | -1
Cc1ccc(CN2C(=O)NC3(CCN(C(=O)COc4cccc(C)c4)CC3)C2=O)cc1 | 5 | -7
CCOc1ccc(C2C(N3C(=O)c4ccccc4C3=O)C(=O)N2c2ccc(OC)c(Cl)c2)cc1 (stereo not drawn) | 10 | 19
O=C(c1cccs1)N1CCC(c2nncn2Cc2ccccc2)CC1 | -1 | 0
O=C(Nc1ccc2c(c1)OCO2)C1CCN(c2cc(N3CCSCC3)ncn2)CC1 | 48 | -6
Cc1nc(-c2coc3c(C)c(O)c(CN(C)C)cc3c2=O)cs1 | 5 | -4
COc1ccc(-c2cc(C(=O)N3CCC(Cc4ccccc4)CC3)no2)cc1 | -7 | -8
CCSc1sc(CC)cc1C(=O)O | -1 | -7
COc1c(Cl)cnn(-c2ccccc2)c1=O | -2 | -4
Cc1ccc(C(=O)N2CCC(COc3ccc(C(=O)N4CCOCC4)cc3)CC2)cc1 | 20 | 1
Cc1cccc(OCC(=O)N2CCC3(CC2)NC(=O)N(Cc2ccc(F)cc2)C3=O)c1 | 29 | -5
CCC(=O)N1CCCC(c2ccnc(Nc3cccc(C)c3)n2)C1 (stereo not drawn) | 57* | -5
OC[C@@H]1[C@@H](c2ccc(F)cc2)C(c2ccccc2)=NN1c1ccccc1 | 89* | -4
COc1ccc(/C=C2\SC(=Nc3cc(C)cc(C)c3)NC2=O)cc1 | 19 | -1
CC1=CC(=O)C(C(C)C)=C/C1=N\OC(=O)c1ccc(C)cc1 | i | -6
CCOc1ccc2c(c1)-c1c(sn(-c3ccc(OC)cc3)c1=S)C(C)(C)N2 | 94* | /
Nc1nc(NC(=O)c2ccc(F)cc2)nn1-c1ccccc1 | 0 | 65*
COCCNC(=O)Cn1c(CO)cnc1SCC(=O)Nc1ccc2c(c1)OCCO2 | -4 | 3
Cc1cccc(C(=O)Nc2ccc3c(c2)Sc2ncccc2C(=O)N3C)c1 | 65* | -3
SMILES | mHTT-CaM PPI inh | Pf apPOL inh
N#CC1=C(N)OC2=C(C(=O)CC(c3ccccc3)C2)C1c1ccsc1 (stereo not drawn) | 6 | 1
CSc1ccc(NC(=O)N2CCc3c(c(-c4nc(C)no4)nn3C)C2)cc1 | 36 | -2
Cc1ccsc1C1C2=C(CCCC2=O)Nc2ncnn21 (stereo not drawn) | -4 | -3
CC(C)CCNC1=CC(=O)CC(c2ccccc2)C1 (stereo not drawn) | -2 | -3
COc1cc(C=Nc2ccc(Nc3ccccc3)cc2)ccc1O | 92* | -4
COc1ccc(C2(CNC(=O)c3cc4ccccc4o3)CCOCC2)cc1OC | 2 | -4
O=C(NCc1ccc(-n2ccnc2)cc1)C1CC1 | 6 | 1
O=C(O)C1C2C=CC(C2)C1C(=O)Nc1cccnc1 (stereo not drawn) | -5 | -12
Cc1cccc(C)c1NC1=NC(=S)N(c2cccc(O)c2)C12CCC(C(C)(C)C)CC2 (stereo not drawn) | 56* | -117
COc1ccc(F)cc1S(=O)(=O)N1CCCN(C2CCN(CC3CC3)C2=O)CC1 (stereo not drawn) | 10 | -1
COc1ccc(C2=NN(CN3C(=O)C(=O)c4ccccc43)C(c3cccc([N+](=O)[O-])c3)C2)cc1 (stereo not drawn) | 96* | -3
O=C(Nc1ccc(-c2nc3ccccc3s2)c(O)c1)c1ccc(F)cc1 | -4 | 0
Cc1ccc(NC(=O)C2c3ccccc3C(=O)N(C)C2c2c[nH]c3ccccc23)c(Cl)c1 (stereo not drawn) | 87* | -6
COc1ccc(-c2csc(/C(C#N)=C/c3ccco3)n2)cc1 | -11 | 4
Clc1ccc2c(c1)c1c3c(nccn32)CCC1 | 49 | -12
Clc1cc(Cl)cc(OCc2ncc(-c3ccc4c(c3)OCCCO4)s2)c1 | / | 0
CCOC(CNC(=O)c1ccc(N2CCc3ccccc32)c([N+](=O)[O-])c1)OCC | 56* | -6
Cc1ccc(F)c(NC(=O)c2[nH]c3cc(C)sc3c2CN2CCOCC2)c1 | 31 | 22
CC(C)(C1=CC(=O)c2ccccc2C1=O)C1OCC2(CO1)CC1C=CC2C1 (stereo not drawn) | 53* | /
O=C(c1ccccc1)N1CCc2nc3cc(-c4ccccc4Cl)[nH]n3c(=O)c2C1 | 13 | 6
COc1ncc(C(=O)N2CCN(c3ccccc3)CC2)cn1 | -2 | -1
COc1ccc(Nc2nc(-c3ccc(Cl)c(Cl)c3)cs2)cc1 | 40 | -6
Cc1nnsc1C(=O)N1CCN(Cc2nc3ccccc3[nH]2)CC1 | -15 | -6
CC(C(=O)N1CCC(N2CCc3ccccc32)CC1)c1ccccc1 (stereo not drawn) | 68* | 4
COC(=O)C1=C(C)NC(=S)NC1c1cccc(OC)c1OC (stereo not drawn) | 2 | -4
SMILES | mHTT-CaM PPI inh | Pf apPOL inh
Cc1ccc2nc(C3CN(C(=O)c4cc(-c5cccs5)[nH]n4)C3)[nH]c2c1 | 53* | -4
CSc1cc(C(C)(C)C)nn1S(=O)(=O)c1ccc(Cl)cc1 | / | 0
Cc1cc(C)cc(NC(=O)c2csc(-c3ccc(C)n3C)n2)c1 | 3 | -9
CN(C)S(=O)(=O)c1ccc(C(=O)Nc2nc(-c3cccs3)cs2)cc1 | 13 | -6
O=c1c2cccc3c2c(nn1Cc1ccccc1Cl)-c1ccccc1-3 | -14 | -3
COc1cccc(-c2noc(C3CCCN3C(=O)Nc3ccc(OC)c(OC)c3)n2)c1 (stereo not drawn) | 33 | -1
Cc1noc(-c2nn(C)c3c2CN(C(=O)Nc2ccc(Cl)cc2)CC3)n1 | 58* | 1
N#CC1=C(N)Oc2n[nH]c(-c3ccccc3)c2C1c1cccs1 (stereo not drawn) | 2 | -3
O=C(Cn1c2c(c(=O)n(C3CCCCC3)c1=O)CCC2)Nc1ccc2ncccc2c1 | 31 | -6
COc1ccccc1C(NC(=O)C1CCCCC1)c1cc([N+](=O)[O-])c2cccnc2c1O (stereo not drawn) | 54* | -5
Cn1c(Cl)c(CN)c2ccccc21 | -5 | /
COc1ccc(OC)c(CNc2ccc(F)c(Cl)c2)c1 | 30 | -1
COc1cccc2c1NC(c1ccccc1Br)C1CC=CC21 (stereo not drawn) | 38 | 3
O=c1c2cn[nH]c2nc(SCc2ccc(C(F)(F)F)cc2)n1-c1ccccc1 | 63* | -16
O=S(=O)(Nc1cccc2cccnc12)c1ccccc1 | 74* | -19
Cn1c(CC2CCN(C(=O)NC3CCCCC3)C2)nc2cccnc21 (stereo not drawn) | 1 | -3
O=C1C(=Cc2ccc(Sc3ccccc3)o2)C(=O)c2ccccc21 | 37 | 0
